The source of these data is the supplement of paper PMC6411743.

± gives the standard deviation of the averaged measurements. The full data set covers some 5,400 targets. This sample favours those with the largest changes.

UniProt Q9NZM4, sequence (Q9NZM4 whole entry, one chain of several): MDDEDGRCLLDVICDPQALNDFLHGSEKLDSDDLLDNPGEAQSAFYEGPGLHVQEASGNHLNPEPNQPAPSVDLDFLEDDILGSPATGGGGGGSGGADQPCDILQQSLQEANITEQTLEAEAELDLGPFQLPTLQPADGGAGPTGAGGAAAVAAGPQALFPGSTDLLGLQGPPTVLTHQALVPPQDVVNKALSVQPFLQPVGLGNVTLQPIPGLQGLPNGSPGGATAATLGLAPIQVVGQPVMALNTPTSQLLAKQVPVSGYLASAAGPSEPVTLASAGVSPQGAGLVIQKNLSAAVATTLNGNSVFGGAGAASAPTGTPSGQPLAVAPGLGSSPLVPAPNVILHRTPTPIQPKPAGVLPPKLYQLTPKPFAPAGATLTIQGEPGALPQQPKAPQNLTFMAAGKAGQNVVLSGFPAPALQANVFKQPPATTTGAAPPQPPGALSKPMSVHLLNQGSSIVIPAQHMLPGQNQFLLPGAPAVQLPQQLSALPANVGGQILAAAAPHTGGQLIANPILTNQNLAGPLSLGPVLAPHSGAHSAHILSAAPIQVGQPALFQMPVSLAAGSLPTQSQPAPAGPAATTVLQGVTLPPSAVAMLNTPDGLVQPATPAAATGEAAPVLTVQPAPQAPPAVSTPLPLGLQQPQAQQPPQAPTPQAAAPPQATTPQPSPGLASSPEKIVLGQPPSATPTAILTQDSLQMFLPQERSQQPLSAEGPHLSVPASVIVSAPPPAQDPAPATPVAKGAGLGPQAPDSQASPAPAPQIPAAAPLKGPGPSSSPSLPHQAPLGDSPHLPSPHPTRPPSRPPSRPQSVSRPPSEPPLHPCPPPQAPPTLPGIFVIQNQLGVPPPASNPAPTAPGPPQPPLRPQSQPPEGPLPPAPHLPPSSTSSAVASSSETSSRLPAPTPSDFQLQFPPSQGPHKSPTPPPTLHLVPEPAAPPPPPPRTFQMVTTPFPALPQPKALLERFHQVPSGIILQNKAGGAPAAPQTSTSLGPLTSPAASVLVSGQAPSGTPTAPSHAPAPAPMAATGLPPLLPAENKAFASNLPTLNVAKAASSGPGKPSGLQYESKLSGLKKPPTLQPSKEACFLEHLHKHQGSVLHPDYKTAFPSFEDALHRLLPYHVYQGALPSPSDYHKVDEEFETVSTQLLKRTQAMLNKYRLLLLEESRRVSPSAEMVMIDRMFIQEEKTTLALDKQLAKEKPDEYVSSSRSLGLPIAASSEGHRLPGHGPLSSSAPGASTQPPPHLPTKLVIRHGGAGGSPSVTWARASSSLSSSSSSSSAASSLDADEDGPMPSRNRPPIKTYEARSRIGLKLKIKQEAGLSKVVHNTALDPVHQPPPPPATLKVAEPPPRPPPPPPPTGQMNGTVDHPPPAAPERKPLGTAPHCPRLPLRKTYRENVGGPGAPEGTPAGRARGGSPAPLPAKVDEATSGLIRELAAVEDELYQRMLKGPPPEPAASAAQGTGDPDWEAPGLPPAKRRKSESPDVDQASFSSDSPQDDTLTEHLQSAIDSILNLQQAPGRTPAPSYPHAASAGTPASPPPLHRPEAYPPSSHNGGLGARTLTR
UniProt Q2M389, sequence (Q2M389 whole entry, one chain of several): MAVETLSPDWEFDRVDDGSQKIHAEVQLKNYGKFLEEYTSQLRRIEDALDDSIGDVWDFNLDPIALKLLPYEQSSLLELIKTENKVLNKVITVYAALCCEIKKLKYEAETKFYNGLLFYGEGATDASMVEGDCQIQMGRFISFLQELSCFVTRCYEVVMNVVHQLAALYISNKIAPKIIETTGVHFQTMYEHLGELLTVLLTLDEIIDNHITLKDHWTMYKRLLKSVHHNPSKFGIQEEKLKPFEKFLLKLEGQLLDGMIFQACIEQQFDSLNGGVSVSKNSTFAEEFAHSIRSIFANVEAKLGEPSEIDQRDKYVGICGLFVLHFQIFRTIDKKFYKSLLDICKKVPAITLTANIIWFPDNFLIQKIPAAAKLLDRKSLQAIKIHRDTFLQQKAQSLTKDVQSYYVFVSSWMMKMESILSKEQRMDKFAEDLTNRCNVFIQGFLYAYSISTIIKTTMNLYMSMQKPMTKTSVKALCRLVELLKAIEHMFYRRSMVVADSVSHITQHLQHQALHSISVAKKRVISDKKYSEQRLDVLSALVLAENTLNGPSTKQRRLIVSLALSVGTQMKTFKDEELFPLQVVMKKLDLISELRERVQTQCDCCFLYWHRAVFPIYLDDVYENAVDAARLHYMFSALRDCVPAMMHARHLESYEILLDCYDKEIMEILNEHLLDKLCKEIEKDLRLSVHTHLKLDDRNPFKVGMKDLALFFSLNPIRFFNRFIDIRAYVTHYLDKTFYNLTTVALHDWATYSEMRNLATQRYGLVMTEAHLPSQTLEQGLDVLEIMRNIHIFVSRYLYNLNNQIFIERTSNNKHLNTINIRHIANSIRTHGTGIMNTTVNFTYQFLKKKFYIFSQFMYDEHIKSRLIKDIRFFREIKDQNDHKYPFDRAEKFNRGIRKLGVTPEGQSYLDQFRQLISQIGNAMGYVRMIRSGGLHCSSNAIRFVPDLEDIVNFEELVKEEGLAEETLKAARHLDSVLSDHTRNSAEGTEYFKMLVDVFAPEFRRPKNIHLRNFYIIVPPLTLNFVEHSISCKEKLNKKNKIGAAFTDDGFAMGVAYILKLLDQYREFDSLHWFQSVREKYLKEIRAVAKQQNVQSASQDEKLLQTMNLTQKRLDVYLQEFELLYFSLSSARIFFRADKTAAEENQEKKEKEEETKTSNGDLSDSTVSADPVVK
UniProt Q9BQ75, sequence (Q9BQ75 whole entry, one chain of several): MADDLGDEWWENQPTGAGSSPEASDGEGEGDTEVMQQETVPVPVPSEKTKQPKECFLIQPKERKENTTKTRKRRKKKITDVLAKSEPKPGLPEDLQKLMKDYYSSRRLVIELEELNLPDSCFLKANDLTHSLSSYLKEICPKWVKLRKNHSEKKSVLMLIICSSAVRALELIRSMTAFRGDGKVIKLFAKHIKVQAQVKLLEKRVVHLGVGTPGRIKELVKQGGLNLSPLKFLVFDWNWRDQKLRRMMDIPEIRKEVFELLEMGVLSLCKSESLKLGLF
UniProt P52747, sequence (P52747 whole entry, one chain of several): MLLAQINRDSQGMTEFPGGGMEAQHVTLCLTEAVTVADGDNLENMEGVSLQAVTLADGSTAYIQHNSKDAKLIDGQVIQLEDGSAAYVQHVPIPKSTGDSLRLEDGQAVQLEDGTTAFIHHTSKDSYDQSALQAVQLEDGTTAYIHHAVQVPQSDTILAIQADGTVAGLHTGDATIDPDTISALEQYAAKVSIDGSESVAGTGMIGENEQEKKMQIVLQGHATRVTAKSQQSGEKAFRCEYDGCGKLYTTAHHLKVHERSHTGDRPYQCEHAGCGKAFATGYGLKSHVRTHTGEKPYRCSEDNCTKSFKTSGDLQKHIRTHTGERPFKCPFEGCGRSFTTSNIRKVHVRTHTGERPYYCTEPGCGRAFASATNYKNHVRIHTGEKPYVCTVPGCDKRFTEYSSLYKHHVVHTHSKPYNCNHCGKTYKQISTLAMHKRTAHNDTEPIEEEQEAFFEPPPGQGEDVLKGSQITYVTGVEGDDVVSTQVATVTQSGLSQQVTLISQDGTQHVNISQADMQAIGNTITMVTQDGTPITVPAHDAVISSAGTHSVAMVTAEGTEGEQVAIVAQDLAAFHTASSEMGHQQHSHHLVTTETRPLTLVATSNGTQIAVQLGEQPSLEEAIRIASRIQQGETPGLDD
UniProt Q9BTT0, sequence (Q9BTT0 whole entry, one chain of several): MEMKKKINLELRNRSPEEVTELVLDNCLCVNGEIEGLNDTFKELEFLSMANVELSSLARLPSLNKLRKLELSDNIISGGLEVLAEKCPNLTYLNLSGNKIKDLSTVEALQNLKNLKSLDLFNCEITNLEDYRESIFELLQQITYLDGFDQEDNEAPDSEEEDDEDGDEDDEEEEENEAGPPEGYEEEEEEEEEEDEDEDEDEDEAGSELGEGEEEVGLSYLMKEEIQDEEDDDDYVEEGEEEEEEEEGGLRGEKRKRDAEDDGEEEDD
UniProt O14730, sequence (O14730 whole entry, one chain of several): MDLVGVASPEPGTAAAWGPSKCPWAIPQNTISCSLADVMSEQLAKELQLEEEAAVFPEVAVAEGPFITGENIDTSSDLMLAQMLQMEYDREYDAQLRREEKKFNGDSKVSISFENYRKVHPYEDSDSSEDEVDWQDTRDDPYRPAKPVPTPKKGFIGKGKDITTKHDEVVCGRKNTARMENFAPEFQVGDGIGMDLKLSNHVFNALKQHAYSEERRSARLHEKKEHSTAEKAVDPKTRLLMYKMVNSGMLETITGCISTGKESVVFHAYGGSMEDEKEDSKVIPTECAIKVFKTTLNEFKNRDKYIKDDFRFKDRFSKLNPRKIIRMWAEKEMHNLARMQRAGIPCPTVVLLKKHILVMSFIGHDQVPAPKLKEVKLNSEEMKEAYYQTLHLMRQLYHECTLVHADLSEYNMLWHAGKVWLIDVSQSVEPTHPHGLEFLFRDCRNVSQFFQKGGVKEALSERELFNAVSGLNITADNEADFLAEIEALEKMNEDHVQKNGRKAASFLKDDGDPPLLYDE
UniProt Q6UW02, sequence (Q6UW02 whole entry, one chain of several): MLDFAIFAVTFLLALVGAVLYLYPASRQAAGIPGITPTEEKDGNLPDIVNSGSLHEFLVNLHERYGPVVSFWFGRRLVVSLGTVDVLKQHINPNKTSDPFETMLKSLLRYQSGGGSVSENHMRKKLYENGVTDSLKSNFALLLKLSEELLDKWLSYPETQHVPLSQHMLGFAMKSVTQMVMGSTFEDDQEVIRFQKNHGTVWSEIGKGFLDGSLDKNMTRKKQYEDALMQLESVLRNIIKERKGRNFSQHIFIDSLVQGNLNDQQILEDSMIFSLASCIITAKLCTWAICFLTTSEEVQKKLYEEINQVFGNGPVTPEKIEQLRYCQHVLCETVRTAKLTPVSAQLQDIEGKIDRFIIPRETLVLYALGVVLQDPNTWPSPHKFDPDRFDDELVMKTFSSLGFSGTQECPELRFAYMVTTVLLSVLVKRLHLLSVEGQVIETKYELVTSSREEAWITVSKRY
UniProt P56556, sequence (P56556 whole entry, one chain of several): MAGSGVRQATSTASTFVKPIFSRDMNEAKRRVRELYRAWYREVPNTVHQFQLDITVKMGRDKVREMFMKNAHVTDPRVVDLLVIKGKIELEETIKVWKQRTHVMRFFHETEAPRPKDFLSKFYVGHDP

Compound in the first assay: Nc1nc2c(ncn2[C@@H]2O[C@H](COP(=O)(O)OP(=O)(O)OP(=O)(O)O)[C@@H](O)[C@H]2O)c(=O)[nH]1 [guanosine triphosphate]
Briefly: NP40-soluble protein abundance relative to vehicle (solubility fold change) (ratio); higher = more soluble protein in presence of GTP. The note with it: concentration: 6mM. The essentials: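 In three independent experiments, Jurkat crude lysate made by Dounce homogenisation was treated for 10 min at room temperature and then 3 min at 37 °C with eight concentrations ranging from 0.1 to 10 mM. It was then solubilised with 0.8% NP40 plus benzonase for 60 min at 4 °C and ultracentrifuged. The supernatant was TMT-labelled for LC-MS/MS, and each value is the fold change against the detergent-processed vehicle for the same replicate, using vsn-normalised intensities.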
On to G3V394|Q9Y4I1-3 (UniProt Q9Y4I1), for which the NP40-soluble protein abundance is 2.59 ± 0.39.

As for E7EW84|Q8TAG9 (UniProt Q8TAG9), the NP40-soluble protein abundance came out at 0.897 ± 0.022.

On to “B1AL05|H0Y6Y8|H0YBU8|Q8N983|Q8N983-2|Q8N983-3|Q8N983-4|Q8N983-6|Q8N983-7 (UniProt Q8N983)”, for which the NP40-soluble protein abundance came to 1.57 ± 0.65.

As to F2Z2Y4|O00764|O00764-2 (UniProt O00764), the NP40-soluble protein abundance stood at 0.91 ± 0.08.

Consider B3KS98|O15372 (UniProt O15372), for which the NP40-soluble protein abundance is 1.42 ± 0.28.

Consider “A0A0B4J1Z1|C9JAB2|Q16629|Q16629-2|Q16629-3|Q16629-4 (UniProt Q16629)”, for which the NP40-soluble protein abundance was 1.55 ± 0.35.

With E9PRF4|Q15047|Q15047-3 (UniProt Q15047), the NP40-soluble protein abundance stood at 0.881 ± 0.035.

Consider “A0A087WWH3|Q9NZM4|Q9NZM4-2 (UniProt Q9NZM4)”, for which the NP40-soluble protein abundance was 1.13 ± 0.33.

As for B9ZVT1|Q8IXT5 (UniProt Q8IXT5), the NP40-soluble protein abundance was determined as 1.3 ± 0.32.

As for “A0A087WY71|Q96CW1|Q96CW1-2 (UniProt Q96CW1)”, the NP40-soluble protein abundance was 1.03 ± 0.13.

On to “A0A087WY82|Q9Y624|Q9Y624-2 (UniProt Q9Y624)”, for which the NP40-soluble protein abundance was 0.952 ± 0.01.

As to E9PPH5|Q9BTT0|Q9BTT0-3 (UniProt Q9BTT0), the NP40-soluble protein abundance is 0.946 ± 0.037.

As to A0A087WWS1|Q96FV9 (UniProt Q96FV9), the NP40-soluble protein abundance is 2.26 ± 0.76.

For the target E9PHG5|Q6UW02|Q6UW02-2 (UniProt Q6UW02), the NP40-soluble protein abundance amounted to 0.984 ± 0.14.

Consider “H0YIE9|O94952|O94952-1|Q4G104 (UniProt O94952)”, for which the NP40-soluble protein abundance is 0.978 ± 0.078.

On to G5E9Z2|Q96KA5|Q96KA5-2 (UniProt Q96KA5), for which the NP40-soluble protein abundance turned out to be 0.971 ± 0.039.

Turning to “A8MQB8|G3V0J0|Q06787|Q06787-2|Q06787-3|Q06787-4|Q06787-5|Q06787-6|Q06787-7|Q06787-8|Q06787-9 (UniProt Q06787)”, the NP40-soluble protein abundance came out at 1.71 ± 0.037.

Turning to A0A0C4DGS0|P56556 (UniProt P56556), the NP40-soluble protein abundance is 1.02 ± 0.093.

As for E7EX48|P51957|P51957-3 (UniProt P51957), the NP40-soluble protein abundance came to 0.957 ± 0.23.

Regarding H0YEN5|P15880 (UniProt P15880), the NP40-soluble protein abundance stood at 0.836 ± 0.21.

As for “C9IY68|C9J384|Q9BQ75|Q9BQ75-2 (UniProt Q9BQ75)”, the NP40-soluble protein abundance is 1.22 ± 0.094.

In the case of B4E1Q4|O14730|O14730-2 (UniProt O14730), the NP40-soluble protein abundance is 0.77 ± 0.041.

Turning to “E7EN86|P52747|P52747-2|P52747-3 (UniProt P52747)”, the NP40-soluble protein abundance was found to be 0.939 ± 0.055.

For the target A6NFX8|Q9UKK9 (UniProt Q9UKK9), the NP40-soluble protein abundance turned out to be 0.942 ± 0.052.

In the case of F5H136|P17987 (UniProt P17987), the NP40-soluble protein abundance came out at 1.1 ± 0.21.

For “E9PKP7|E9PLT2|P17480|P17480-2 (UniProt P17480)”, the NP40-soluble protein abundance came to 1.45 ± 0.066.

On to A0A087X256|Q2M389 (UniProt Q2M389), for which the NP40-soluble protein abundance was 0.973 ± 0.044.

Consider E9PSH8|P07766 (UniProt P07766), for which the NP40-soluble protein abundance is 0.96 ± 0.082.

For D6RAN8|H7C5U8|Q9P0M9 (UniProt Q9P0M9), the NP40-soluble protein abundance was 1.72 ± 0.79.

As to “G5E953|Q13615|Q13615-2|Q13615-3 (UniProt Q13615)”, the NP40-soluble protein abundance was found to be 0.963 ± 0.065.

With H3BMU3|O60268|O60268-3 (UniProt O60268), the NP40-soluble protein abundance worked out at 0.918 ± 0.2.

On to “F8W0Q9|Q8NEY8-2|Q8NEY8-8|Q8NEY8-9|Q8NEY8-3|Q8NEY8 (UniProt Q8NEY8)”, for which the NP40-soluble protein abundance was 1.45 ± 0.2.

Take C9J8R4|C9JVE2|Q96GG9 (UniProt Q96GG9): the NP40-soluble protein abundance stood at 0.87 ± 0.044.

Turning to A0A087WXI1|Q6NVY1 (UniProt Q6NVY1), the NP40-soluble protein abundance was determined as 0.867 ± 0.092.

Staying with this assay, now noted: concentration: 8mM.
Consider G3V394|Q9Y4I1-3 (UniProt Q9Y4I1), for which the NP40-soluble protein abundance came to 2.5 ± 0.4.

E7EW84|Q8TAG9 (UniProt Q8TAG9): the NP40-soluble protein abundance was found to be 0.882 ± 0.025.

“B1AL05|H0Y6Y8|H0YBU8|Q8N983|Q8N983-2|Q8N983-3|Q8N983-4|Q8N983-6|Q8N983-7 (UniProt Q8N983)”: the NP40-soluble protein abundance amounted to 1.38 ± 0.47.

Take F2Z2Y4|O00764|O00764-2 (UniProt O00764): the NP40-soluble protein abundance was found to be 0.88 ± 0.063.

B3KS98|O15372 (UniProt O15372): the NP40-soluble protein abundance stood at 1.6 ± 0.34.

“A0A0B4J1Z1|C9JAB2|Q16629|Q16629-2|Q16629-3|Q16629-4 (UniProt Q16629)”: the NP40-soluble protein abundance stood at 1.74 ± 0.47.

On to E9PRF4|Q15047|Q15047-3 (UniProt Q15047), for which the NP40-soluble protein abundance is 0.904 ± 0.051.

Take “A0A087WWH3|Q9NZM4|Q9NZM4-2 (UniProt Q9NZM4)”: the NP40-soluble protein abundance worked out at 1.2 ± 0.44.

As to B9ZVT1|Q8IXT5 (UniProt Q8IXT5), the NP40-soluble protein abundance came out at 1.45 ± 0.47.

In the case of “A0A087WY71|Q96CW1|Q96CW1-2 (UniProt Q96CW1)”, the NP40-soluble protein abundance worked out at 0.941 ± 0.023.

In the case of “A0A087WY82|Q9Y624|Q9Y624-2 (UniProt Q9Y624)”, the NP40-soluble protein abundance amounted to 0.858 ± 0.076.

As for E9PPH5|Q9BTT0|Q9BTT0-3 (UniProt Q9BTT0), the NP40-soluble protein abundance was 0.958 ± 0.038.

In the case of A0A087WWS1|Q96FV9 (UniProt Q96FV9), the NP40-soluble protein abundance stood at 2.37 ± 0.83.

With E9PHG5|Q6UW02|Q6UW02-2 (UniProt Q6UW02), the NP40-soluble protein abundance stood at 0.882 ± 0.25.

As to “H0YIE9|O94952|O94952-1|Q4G104 (UniProt O94952)”, the NP40-soluble protein abundance is 1.08 ± 0.035.

For G5E9Z2|Q96KA5|Q96KA5-2 (UniProt Q96KA5), the NP40-soluble protein abundance was 0.974 ± 0.035.

As for “A8MQB8|G3V0J0|Q06787|Q06787-2|Q06787-3|Q06787-4|Q06787-5|Q06787-6|Q06787-7|Q06787-8|Q06787-9 (UniProt Q06787)”, the NP40-soluble protein abundance stood at 1.8 ± 0.048.

Regarding A0A0C4DGS0|P56556 (UniProt P56556), the NP40-soluble protein abundance was 0.939 ± 0.064.

With E7EX48|P51957|P51957-3 (UniProt P51957), the NP40-soluble protein abundance turned out to be 0.985 ± 0.25.

With H0YEN5|P15880 (UniProt P15880), the NP40-soluble protein abundance stood at 0.738 ± 0.17.

Regarding “C9IY68|C9J384|Q9BQ75|Q9BQ75-2 (UniProt Q9BQ75)”, the NP40-soluble protein abundance came to 1.23 ± 0.12.

For the target B4E1Q4|O14730|O14730-2 (UniProt O14730), the NP40-soluble protein abundance turned out to be 0.747 ± 0.08.

Take “E7EN86|P52747|P52747-2|P52747-3 (UniProt P52747)”: the NP40-soluble protein abundance was found to be 1.03 ± 0.013.

Take A6NFX8|Q9UKK9 (UniProt Q9UKK9): the NP40-soluble protein abundance came out at 0.93 ± 0.018.

As to F5H136|P17987 (UniProt P17987), the NP40-soluble protein abundance was 1.06 ± 0.19.

Turning to “E9PKP7|E9PLT2|P17480|P17480-2 (UniProt P17480)”, the NP40-soluble protein abundance came to 1.5 ± 0.053.

As for A0A087X256|Q2M389 (UniProt Q2M389), the NP40-soluble protein abundance came to 1.02 ± 0.068.

Turning to E9PSH8|P07766 (UniProt P07766), the NP40-soluble protein abundance came out at 0.978 ± 0.068.

D6RAN8|H7C5U8|Q9P0M9 (UniProt Q9P0M9): the NP40-soluble protein abundance amounted to 1.64 ± 0.79.

On to “G5E953|Q13615|Q13615-2|Q13615-3 (UniProt Q13615)”, for which the NP40-soluble protein abundance turned out to be 1 ± 0.042.

H3BMU3|O60268|O60268-3 (UniProt O60268): the NP40-soluble protein abundance turned out to be 0.919 ± 0.067.

“F8W0Q9|Q8NEY8-2|Q8NEY8-8|Q8NEY8-9|Q8NEY8-3|Q8NEY8 (UniProt Q8NEY8)”: the NP40-soluble protein abundance was 1.63 ± 0.22.

With C9J8R4|C9JVE2|Q96GG9 (UniProt Q96GG9), the NP40-soluble protein abundance came to 0.842 ± 0.077.

Take A0A087WXI1|Q6NVY1 (UniProt Q6NVY1): the NP40-soluble protein abundance was determined as 0.861 ± 0.096.
